This is an account of results in PubChem BioAssay (NCATS).

Structures are written as SMILES. Where “and” joins values, the source holds several entries; their conditions need not be identical. Equal values may be shown once. Records with an inconclusive call do not appear. The source holds several records for some structures; these can differ, active in one and inactive in another. A number with no mark means an inactive call. Calls of active or inactive are those of the source. Calls follow the shape of the dose curve; as a rule, active = well fitted activation curve with a large enough effect; inconclusive = small, poorly fitted or top-dose-only effect; inactive = no such curve, though single readings can be large or run the other way.
Potency is read from the fitted curve at half-maximal effect.

Chain of Cellular tumor antigen p53 (Homo sapiens) (P04637 whole entry, looked up): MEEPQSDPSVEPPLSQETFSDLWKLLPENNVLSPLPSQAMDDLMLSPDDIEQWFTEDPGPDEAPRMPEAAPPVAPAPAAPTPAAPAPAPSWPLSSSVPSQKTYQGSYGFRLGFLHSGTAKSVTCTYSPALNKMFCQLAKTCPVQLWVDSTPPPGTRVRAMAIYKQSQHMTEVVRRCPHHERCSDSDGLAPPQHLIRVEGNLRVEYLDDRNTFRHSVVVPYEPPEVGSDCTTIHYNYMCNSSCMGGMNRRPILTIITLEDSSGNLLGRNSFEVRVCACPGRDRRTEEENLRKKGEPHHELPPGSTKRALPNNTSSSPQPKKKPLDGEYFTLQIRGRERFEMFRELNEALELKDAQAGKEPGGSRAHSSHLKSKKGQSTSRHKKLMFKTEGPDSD

The target of the assay is Cellular tumor antigen p53 (Homo sapiens) (UniProt P04637). In words: Primary qHTS for small molecule compounds that upregulate eGFP-tagged delta133p53alpha (in N-terminal) cells. (AID 2060322). Also: nearly all actives have a fitted effect of over 75% in size.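 As to activation: cells pre-induced with doxycycline then dosed without doxycycline; series mostly up to about 56 µM; 0% = DMSO vehicle and 100% = reference activator.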 The settings on record: NCI-H358 eGFP-delta133p53alpha fluorescence, 24 h; activation: active compounds read high. The source says:
Assay Development and Screening Technology
National Center for Advancing Translational Sciences (NCATS),
National Institute of Health (NIH), Rockville, Maryland
Cellular senescence (CS) is one of the hallmarks of aging and age-related diseases. Senescent cells are characterized by an irreversible growth arrest, an increase in senescence-associated beta-galactosidase (SA-beta-gal) activity and p16INK4a expression, an activation of the DNA damage response pathways, and the emergence of a senescence-associated secretory phenotype (SASP).
Delta133p53alpha, a human/primate-specific p53 protein isoform, delays or inhibits the induction of CS and SASP in various types of human cells, including progeria-derived fibroblasts, primary normal astrocytes, and CD8+ T lymphocytes. Induction of delta133p53alpha with small molecule compounds may provide therapeutic opportunities for inhibition of senescence/SASP-associated pathologies in progeria syndromes, astrocyte-mediated neuroprotection in neurodegenerative diseases, and possibly prevention and treatment of a wider range of senescence- and aging-associated diseases.
Here we report the development and validation of a cell-based quantitative high throughput screening (qHTS) assay in 1,536-well format. This qHTS assay uses the NCI-H358 cell line with doxycycline-inducible expression of enhanced green fluorescent protein (eGFP)-tagged delta133p53alpha, which allows efficient and highly quantitative measurement of the protein levels.
PROTOCOL TABLE (as described by Inglese J, Shamu CE and Guy RK. 2007)
SEQUENCE No. (e.g., 1, 2, 3, etc.); […] (e.g., Cells, Incubation, Reagent, etc.); VALUE; DESCRIPTION.
1; Cells; 4uL; 800 doxycycline treated cells / well in doxycycline-free media, 1536-well black, clear-bottom low base Aurora microplates.
2; Compounds; 23 nL; Kalypsis pin tool (Wako) equipped with 1536-well pin heads, 5-azacytidine positive control.
3; Incubation; 24 hr; 37C, 5% CO2; 95% relative humidity.
4; Aspiration; 1x; BioTek EL406 washer dispenser (Agilent).
5; Fixing; 3.5% paraformaldehyde, BioTek EL406 washer dispenser (Agilent).
6; Washing; 1x PBS; BioTek EL406 washer dispenser (Agilent).
7; Nuclei staining; 1:1000 dilution of Hoechst 33342 (Thermofisher), BioTek EL406 washer dispenser (Agilent).
8; Incubation; 20 min; in the dark at room temperature.
9; Washing; 2x, 1x PBS (ThermoFisher), BioTek EL406 washer dispenser (Agilent).
10; Reagent; 10 uL; 1x PBS per well, sealed with clear adhesive tape.
NOTES (numbers refer to sequence numbers above).
1. NCI-H358 cells expressing eGFP-tagged delta133p53alpha were grown in T75 culture flasks and treated with doxycycline for 24h, at 10 ng/ml for eGFP-D133p53a cells (N-terminal cell) and 100 ng/ml for D133p53a-eGFP cells (C-terminal cells). Cells were trypsinized, counted using a Counted 3 Automated Cell Counter (Thermo Fisher), and diluted to a concentration of 200,000 cells/ml. A Multidrop Combi Reagent Dispenser (ThermoFisher) was used to dispense 800 cells/well in […] of doxycycline-free media, into 1536-well black/clear bottom low base plates (AuroraMicroplates).
2. After plating cells, 23 nl of compound library, DMSO vehicle control or positive control (5-azacytidine) were transferred by Pin Tool (Wako). The plate map layout was the same for each plate: (column 1) non-doxycycline treated cells + DMSO vehicle control; (column 2) doxycycline treated cells + DMSO vehicle control baseline; (column 3) doxycycline treated cells + positive control 57.5 uM final concentration 5-azacytidine; (column 4) doxycycline treated cells + serial dilution of 5-azacytidine, 16-point 1:2 titration spanning 1.8 nM to […] final concentration; (columns 5-48) doxycycline treated cells + titration of library compounds.
3. Cells were incubated at 37 °C, 5 % CO2, 95% RH with breathable metal lid for 24h.
4-10. […] After two washes, 10 ul of 1X PBS (Thermo Fisher) was dispensed to each well. Clear adhesive plate seals (VWR) were applied and plates stored at 4 °C.
11. […]
`COc1ccc(-n2c(=O)[nH]c3cc(C(=O)NCc4ccc(Cl)cc4)sc3c2=O)nc1OC`: the activation was -16.1%.
As for `CCOC(=O)c1c(C)n(C)c2ccc(O)cc12`, the activation is 6.69% and -7.58%.
As to `Cn1c(Nc2ccc(C(F)(F)F)cc2)nc2cc(Oc3ccnc(-c4ncc(C(F)(F)F)[nH]4)c3)ccc21`, the activation is 0.151%.
Turning to `CCS(=O)(=O)N1CCC([C@@H](C)n2c(C)c(C(=O)NCc3c(OC)cc(C)[nH]c3=O)c3ccccc32)CC1`, the activation is 7.16%.
`CC1OC(OC2C(OC3C(O[C@H]4CC[C@@]5(C)C(CC[C@]6(C)C5CC=C5C7CC(C)(C)CC(O)[C@]7(C)CC[C@]56C)C4(C)C)OC(C(=O)O)C(O)C3O)OCC(O)C2O)C(O)C(O)C1O` (stereo partly specified): the activation was 3.57%.
Consider `Nc1cccc(CNC(=O)c2ccc(Oc3ccc(OCc4cccc(F)c4)cc3)nc2)c1`, for which the activation is -6.68%.
Take `Cc1cc(O[C@@H]2O[C@H](COC(=O)CC(=O)O)[C@@H](O)[C@H](O)[C@H]2O)c(C(C)C)cc1O`: the activation was 0.763%.
Turning to `O=C(O)CC1CCC(c2ccc(-c3ccc(Nc4ccc(C(F)(F)F)nc4)cn3)cc2)CC1` (stereo unspecified), the activation was -9.55%.
`c1ccc2c(c1)CCC[C@H]2Nc1nc2ccccc2[nH]1`: the activation was 27.9%.
As for `COc1c2ccoc2nc2c(OC)c(O[C@@H]3O[C@@H](C)[C@H](O)[C@@H](O[C@@H]4O[C@H](CO)[C@@H](O)[C@H](O)[C@H]4O)[C@H]3OC(C)=O)ccc12`, the activation is 27.7%.
With `COc1cc(F)c(C(C)C)cc1-c1ccc(C(F)(F)F)cc1CN1C(=O)OC(c2cc(C(F)(F)F)cc(C(F)(F)F)c2)C1C` (stereo unspecified), the activation was -6.68%.
As to `CC(C)c1onc(-c2c(Cl)cccc2Cl)c1COc1ccc(C=Cc2cccc(C(=O)O)c2)c(Cl)c1`, the activation was -0.915%.
`CC1(C)CC[C@]2(C(=O)OC3OC(CO)C(O)C(O)C3O)CC[C@]3(C)C(=CCC4[C@@]5(C)C[C@@H](O)[C@H](OC6OC(C(=O)O)C(O)C(O)C6O)C(C)(C)C5CC[C@]43C)[C@@H]2C1` (stereo partly specified): the activation is -2.29%.
Still for that read-out and setting: for `O=C(NCC1(N2CCN(c3ccccc3)CC2)CCOCC1)c1cccnc1Sc1ccccc1` the value was -3.34%; for `C=CC(C)(O)CC[C@H]1C(=C)CCC2[C@](C)(C(=O)O)CCC[C@@]21C` (stereo partly specified), 24.1%; for `CN1C(C)(C)CCCC1(C)C`, 0%.
`CN=C(NC#N)Nc1ccc(C2=NNC(=O)CC2C)cc1` (stereo unspecified): the activation is 6.69%.
Turning to `Cc1ccc(OC[C@H](O)[C@H](C)NC(C)C)c2c1CCC2`, the activation was 10.3%.
With `O=C1c2c(O)cc(O)cc2OC(c2ccc(O)c(O)c2)C1O` (stereo unspecified), the activation is 31.8% and -16.9%.
For `CC(C)c1ccc(CC(=O)N2CCC[C@@H](c3cccc(OC(C)(C)C(=O)O)c3)C2)cc1`, the activation was 7%.
Still for that read-out and setting: the same measure for `COCc1c(O)c(C(=O)O)c(C)c2c1OC(=O)c1c(C)cc(O)c(CO)c1O2`: 0.893%; for `COc1cc(C)c(C(=O)O[C@H]2[C@@H](OC(C)=O)[C@H](n3ccc(=O)[nH]c3=O)O[C@@H]2CO)c(OC)c1`: -10.7%; for `CC(C)/C=C1\NC(=O)C(C(C)C)n2c1nc1ccccc1c2=O` (stereo unspecified): -10.7%.
`Clc1ccc(C(Cn2ccnc2)OCc2ccc(Sc3ccccc3)cc2)c(Cl)c1` (stereo unspecified): the activation was -3.95% and 8.63%.
Same read-out and setting: the same measure for `Nc1ccn([C@H]2CC[C@@H](CO)O2)c(=O)n1`: 32.8% and -1.67% and -29%.
Consider `CC(C)c1ccc2c(c1)C(O)CC1C(C)(C(=O)O)CCCC21C` (stereo unspecified), for which the activation is -6.11%.
The same measure, in the same setting: the same measure for `C=CS(=O)(=O)N1CCCN(c2cc(NCCC(=O)O)nc(-c3ccccn3)n2)CC1`: -4.47%; for `C#C[C@]1(O)CC[C@@H]2[C@@H]3CCc4cc(O)ccc4[C@H]3CC[C@@]21C`: 18.7%; for `CC1(CO)CC[C@]2(C(=O)O[C@@H]3O[C@H](CO)[C@@H](O)[C@H](O)[C@H]3O)CC[C@]3(C)C(=CCC4[C@@]5(C)C[C@H](O)[C@H](O[C@@H]6OC[C@@H](O)[C@H](O)[C@H]6O)[C@@](C)(CO)C5CC[C@]43C)C2C1` (stereo partly specified): -16%.
Turning to `COc1ccc(C=CC(=O)Nc2ccccc2C(=O)O)cc1OC`, the activation was 5.12%.
On to `CN1C(=O)N(c2cc(Cl)cc(Cl)c2)C(=O)[C@@]1(C)Cc1ccc(Br)cc1`, for which the activation is 5%.
`CC(C)(C)CCN1C[C@@H]2C(CNC(=O)c3cc(Cl)cc(Cl)c3)[C@@H]2C1` (stereo partly specified): the activation was 26.3%.
As to `CCCCCCCCOc1ccccc1C(=O)Nc1ccc(C(=O)OCC[N+](C)(CC)CC)cc1`, the activation was -5.01%.
On to `C=C1C(=O)O[C@@H]2/C=C(\C)CC/C=C(\C(=O)O[C@@H]3O[C@H](CO)[C@@H](O)[C@H](O)[C@H]3O)CC[C@@H]12`, for which the activation was -5.36%.
The same measure, in the same setting: the same measure for `O=C(c1c(F)ccc(NS(=O)(=O)N2CC[C@@H](F)C2)c1F)c1c[nH]c2ncc(-c3cnc(C4CC4)nc3)cc12`: 17%; for `COc1ccc(C2CNC(=O)C2)cc1OC1CCCC1` (stereo unspecified): 8.47% and 29.3%.
As for `CCC(C)/C=C(C)/C=C/C1=CC2=C(Cl)C(=O)C(C)(OC(C)=O)C(=O)C2=CN1CCCC(=O)O` (stereo unspecified), the activation was 0.763%.
On the same count and under the same terms, for `C/C=C/C=C/C=C/C(=O)O[C@@H]1C=C(CO)C(O)(C(=O)OC)[C@@]2(C)CCCC(C)(C)C12` (stereo partly specified) the value was -10.7%; for `CCN(CC)CCCCNc1ncc2cc(-c3cc(OC)cc(OC)c3)c(NC(=O)NC(C)(C)C)nc2n1`, 27.9%.
In the case of `C[C@]12CC[C@@H]3c4ccc(O)cc4CC[C@H]3[C@@H]1CC[C@@H]2OC(=O)CCC1CCCC1`, the activation is 19.6% and the Potency is 30.9 µM (active).
